Among the data in paper PMC7819943, “Rice protein-binding microarrays: a tool to detect cis-acting elements near promoter regions in rice” are binding signal values, retold here.

Over roughly 39,000 sequences, “fluorescence intensity (a.u.)” has its median near 4,300; the highest 2% begin near 39,000. This excerpt belongs to a sample that is enriched for the highest values.

In the assay the target is T1, OsSMF1 (Oryza sativa, UniProt Q6ZLB0 1-436).
T1 sequence: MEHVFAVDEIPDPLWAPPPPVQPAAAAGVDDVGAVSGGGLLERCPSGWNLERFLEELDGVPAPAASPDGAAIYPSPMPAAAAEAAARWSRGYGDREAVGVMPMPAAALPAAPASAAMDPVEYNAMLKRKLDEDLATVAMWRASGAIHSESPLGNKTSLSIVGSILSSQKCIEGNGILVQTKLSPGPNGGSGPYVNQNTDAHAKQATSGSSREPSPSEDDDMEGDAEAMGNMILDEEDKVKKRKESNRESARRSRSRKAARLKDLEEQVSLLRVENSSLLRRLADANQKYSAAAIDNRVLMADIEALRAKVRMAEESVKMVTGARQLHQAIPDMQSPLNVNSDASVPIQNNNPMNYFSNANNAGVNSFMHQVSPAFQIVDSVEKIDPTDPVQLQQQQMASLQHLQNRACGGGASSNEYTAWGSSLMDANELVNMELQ
Kind of assay: protein-binding microarray (RPBM); PBS, 2% BSA, 51.3 ng/ul salmon testes DNA, 50 uM zinc acetate, 200 nM TF, 25 C, 1 h; high values mean tight binding. Conditions: protein: recombinant; tags: N-terminal polyhistidine and DsRed monomer fusion (pET32a); chain copies: 2; label: CyDye5-dUTP incorporated in the synthesized complementary strand; 3' TTTTT single-stranded linker to array surface; dsDNA, one strand shown. An outline of the steps: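 The binding signal is fluorescence intensity per feature, in arbitrary units, read on an Axon 4000B scanner. Polyhistidine- and DsRed-tagged transcription factors (N-terminal fusions) from E. coli BL21-CodonPlus were purified on Ni–NTA and applied at 200 nM for 1 h at 25 °C to a double-stranded, BSA-blocked custom Agilent array in buffer with 50 µM zinc acetate.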
“TATTGATTGATTGGTTAGTACTACAGTACTGTAGGAGTGGCGGAGTCACCTAGTGCAG”: the binding signal is 29800 fluorescence intensity (a.u.).
“ATGCTAGAAAGTCTTATAACCTGAAACGGAGGTAGTAGGACGGAGTCACCTAGTGCAG”: the binding signal is 65000 fluorescence intensity (a.u.).
In the case of “CCGCGGCCACCTGGCCTACCTCGCCTCTCCCGTGGGCCCCCGGAGTCACCTAGTGCAG”, the binding signal was 3240 fluorescence intensity (a.u.).
In the case of “CACCTATCCATCCATCCATGTGTGGTGTCGTGTCAGCGTTCGGAGTCACCTAGTGCAG”, the binding signal is 6950 fluorescence intensity (a.u.).
With “GGTCTTGGTAGCCACCGTGTACGGCCTCTGCGGCATGCAGCGGAGTCACCTAGTGCAG” the figure was 3770 fluorescence intensity (a.u.); with “TATGGATGGGTTTTATTAATAGTCTACGTTTAATATTTATCGGAGTCACCTAGTGCAG”, 4490 fluorescence intensity (a.u.).
Then “TTACAGGTGTTGTCATTTTATGTGACCGGTCAGACCGGGCCGGAGTCACCTAGTGCAG”, with 4510 fluorescence intensity (a.u.).
Consider “CGCTTCTCTCCCTGAGCTCGGCCTCGTGTCACTGACGTCGCGGAGTCACCTAGTGCAG”, for which the binding signal is 4390 fluorescence intensity (a.u.).
“TATTTAAGTCAGTACTAAAGCACACATGTACAAATTTTACCGGAGTCACCTAGTGCAG”: the binding signal is 4160 fluorescence intensity (a.u.).
With “TCACGCTGACCAAACACCATCTGTTATTCTGTTTGTTTGTCGGAGTCACCTAGTGCAG” the figure was 3640 fluorescence intensity (a.u.); with “CTCTCCTCTCCTCTTGGTGATGACTGATCGATGACCACCACGGAGTCACCTAGTGCAG”, 4680 fluorescence intensity (a.u.); with “CTCCCTAGTCCACAAAACCTAGTGACGCGGCGAAACCCAACGGAGTCACCTAGTGCAG”, 5660 fluorescence intensity (a.u.).
Then “AAGTAGTGTCTATGGTGCCATGTCAATAGGACATCATAATCGGAGTCACCTAGTGCAG”, with 3920 fluorescence intensity (a.u.); and “TATGTTGAGTTTGAATTTGTATATTTATGAAATGGCATATCGGAGTCACCTAGTGCAG”, with 33000 fluorescence intensity (a.u.); and “AGGCTCCCCTGAGTCGTGACGTGCACTCGAAAGTCGAAAGCGGAGTCACCTAGTGCAG”, with 41100 fluorescence intensity (a.u.).
Then “CAAATACTAAATGATTTCAAATGAAAACGTCATCAACAACCGGAGTCACCTAGTGCAG”, with 3560 fluorescence intensity (a.u.); and “CCTCGTCCGCCTTGGTCTTCTTCCAGCCGAGGAGCAACCGCGGAGTCACCTAGTGCAG”, with 48200 fluorescence intensity (a.u.); and “GGAGAAAATTGCGGAGGGGATCCACAGTTCCAGCCGCGTGCGGAGTCACCTAGTGCAG”, with 3190 fluorescence intensity (a.u.).
In the case of “TCGTCGATGTCACCGCCACCACCGTCGTCATCGCTGCCTTCGGAGTCACCTAGTGCAG”, the binding signal was 3820 fluorescence intensity (a.u.).
Then “ATGATGATGATCCTGATCCTGATCTTCCTCCTCGATCGACCGGAGTCACCTAGTGCAG”, with 42700 fluorescence intensity (a.u.); and “TGTTCCACTGTTGTGTGTGTGGCATTCTTGTACTGCATTTCGGAGTCACCTAGTGCAG”, with 3360 fluorescence intensity (a.u.); and “ATTAAGCACTACGTCAGATATGATTGGCCATCATTGCATTCGGAGTCACCTAGTGCAG”, with 3150 fluorescence intensity (a.u.).
With “TTATGAGTTTAGAGGGATGATTAGGATACATGGGAATTTTCGGAGTCACCTAGTGCAG” the figure was 22200 fluorescence intensity (a.u.); with “CTACATCAGCTATATCTATTGTTGCTCTTACACTAAATTACGGAGTCACCTAGTGCAG”, 23700 fluorescence intensity (a.u.); with “AATGCTGCAATTTCTCGTTGACTAGACTTCACATGCAGCTCGGAGTCACCTAGTGCAG”, 5400 fluorescence intensity (a.u.).
With “AGACCACATAGAATGGAAGCGTCATCAGTTTCCACGCAATCGGAGTCACCTAGTGCAG” the figure was 6480 fluorescence intensity (a.u.); with “CTTGCCGTCGAAGCGAAGGAACCGCCACCCGACGTCAGCTCGGAGTCACCTAGTGCAG”, 5050 fluorescence intensity (a.u.); with “CCACAAACCAAACCAACCCAAGATATCCTGATGAACCAAACGGAGTCACCTAGTGCAG”, 35300 fluorescence intensity (a.u.).
As to “TTTTGGGCCTCCTGTGACCTACATGGGCCGCACTTCTTTCCGGAGTCACCTAGTGCAG”, the binding signal was 25900 fluorescence intensity (a.u.).
In the case of “CACAACCACAAGGTTGTCATTACCTCTATCATCGGTGTAACGGAGTCACCTAGTGCAG”, the binding signal is 3380 fluorescence intensity (a.u.).
On to “CACGCCGCCGCCCGTCGCGAGCTCCACGTCGAGCAGCAGCCGGAGTCACCTAGTGCAG”, for which the binding signal is 4920 fluorescence intensity (a.u.).
Then “GTTGTTGATGTGATTGTGTGTATTCAAGTAGAGATTGGGTCGGAGTCACCTAGTGCAG”, with 3240 fluorescence intensity (a.u.).
Take “GACCAAACCTCCAATTAACAAGGTAGTTTAACACACATCACGGAGTCACCTAGTGCAG”: the binding signal was 16100 fluorescence intensity (a.u.).
“GCGAGCTGTGCCGTTCTTGATCACCGAGGCGATGGCGGCGCGGAGTCACCTAGTGCAG”: the binding signal is 39200 fluorescence intensity (a.u.).
With “ATGTTATCGTGCTAGTGTCAGCACATTCTCACTGATATTACGGAGTCACCTAGTGCAG” the figure was 5330 fluorescence intensity (a.u.); with “ATATAAATAGGTTTCGAGGTAGAATATCAAAACAAGGATGCGGAGTCACCTAGTGCAG”, 39300 fluorescence intensity (a.u.).
With “CAAACAATATTCTTTTGTGACTAGATCAAGCCGTAGTGTTCGGAGTCACCTAGTGCAG” the figure was 3650 fluorescence intensity (a.u.).
With “TATGTACCTTTTCCACAGAACCCTCTACTGTGCCAGGTCACGGAGTCACCTAGTGCAG” the figure was 15600 fluorescence intensity (a.u.); with “CGCGGCAGATCCGCTGGTTGTGGCGGCGTCAGCGGTAGCCCGGAGTCACCTAGTGCAG”, 4030 fluorescence intensity (a.u.); with “ACGACATGCGTGCAAATGCATTGTAAATTTGTAATACGGCCGGAGTCACCTAGTGCAG”, 22300 fluorescence intensity (a.u.).
For “TACTTTCGTTTGCAAATATGCGGAATGATGGGGCTGTTTCCGGAGTCACCTAGTGCAG”, the binding signal was 3700 fluorescence intensity (a.u.).
As to “CACTCTTTATTTTATTATGACTTGATTCGTCATCAAATGTCGGAGTCACCTAGTGCAG”, the binding signal is 3870 fluorescence intensity (a.u.).
